The source of these data is PubChem BioAssay AID738 (SRMLSC, 2007).

The campaign covered roughly 98,000 compounds. About 4,900 (5%) were called active. The entries come from a sample that favours actives as a whole. Unmarked numbers belong to inactive results. Cut-off read from the data, not from the text of the source: active = inhibition above about 30%; inactive = the rest.

The test can be described thus: yeast control strain growth suppression – counter-screen for post-Golgi transport modulator project, primary screen (AID 738). As to conditions: efflux-deficient yeast background strain, growth absorbance A615, 16 h; at 10 µM; stronger effect = higher value. (In general: Counterscreens check selectivity or assay interference.)
For orientation: inhibition means the change of the read-out against control, counted positive when it falls. In the case of `Cc1cc(C(=O)Nc2c(C)nn(Cc3ccccc3)c2C)on1`, the inhibition was 8.88%.
Consider `Cc1cccc(NC(=O)CN2C(=O)CNC2=O)c1`, for which the inhibition is 9.16%.
Regarding `COc1ccc(NC(=O)Nc2ccc3nsnc3c2)cc1`, the inhibition was -5.25%.
For `COc1ccc(NC(C)=O)cc1NC(=O)CN1CCN(C2c3ccccc3-c3ccccc32)CC1`, the inhibition was 89.2% (active).
As for `COc1cccc(N(CC(=O)N2CCc3ccccc3C2)S(C)(=O)=O)c1`, the figure is 2.59%; as for `COc1ccc(OC)c(NC(=O)CN2CCN(C(=O)c3ccco3)CC2)c1`, 12.4%; as for `O=C(N/N=C/C=C/c1ccccc1)C1CC1(c1ccccc1)c1ccccc1` (configuration not stated), 64% (active).
For `CCN(CC)c1ccc(NC(=O)c2ccc(Cl)nc2)cc1`, the inhibition is 17.1%.
As for `Cc1cccc2cc(CN(Cc3nnnn3Cc3ccccc3)C3CCCC3)c(=O)[nH]c12`, the figure is 13.2%.
In the case of `O=C1CN(c2nc(-c3ccccc3)c3cc(Br)ccc3n2)c2ccccc2N1`, the inhibition was 6.52%.
For the compound `CCCc1nc2ccccc2c(C(=O)OCc2nnc(-c3cc(OC)c(OC)c(OC)c3)o2)c1CC`, the inhibition is 3.36%.
Consider `CC(NCCO)C(=O)C12CC3CC(CC(C3)C1)C2` (configuration not stated), for which the inhibition is -1.14%.
As for `O=C(COC(=O)CCC(=O)c1cccs1)NCc1ccco1`, the figure is 34.5% (active).
Regarding `Cc1ccc(-c2nnc(C)c(N3CC(C)OC(C)C3)n2)cc1` (configuration not stated), the inhibition was 20.1%.
Regarding `O=C(CNC(=O)Cc1ccccc1)NCC(=O)OCC(=O)c1ccccc1Cl`, the inhibition was 13.6%.
As for `CCOC(=O)c1ccc(N2C(=O)CC(N3CCC(C(=O)OCC)CC3)C2=O)cc1` (configuration not stated), the figure is 0%; as for `CCCn1c(C(O)c2cc(OC)ccc2OC)nc2ccccc21` (configuration not stated), 17.6%.
As to `O=C1COc2ccc(NC(=O)N3CCN(c4ccc(F)cc4)CC3)cc2N1`, the inhibition is -5.66%.
With `CCOC(=O)c1sc2nc(SC)nc(-c3ccccc3)c2c1N`, the inhibition is -7.15%.
`CCOc1ccc(N=C2SC(C(=O)O)CC(=O)N2C)cc1` (configuration not stated): the inhibition is -1.43%.
For the compound `COc1ccc(C2CC(c3ccc(C)cc3)Nc3ncnn32)cc1` (configuration not stated), the inhibition was 0.32%.
As for `CCOc1ccc(C(O)Cn2c(=N)n(CCN3CCCCC3)c3ccccc32)cc1` (configuration not stated), the figure is 7.31%; as for `CCn1c(SCC(=O)Nc2ccc3c(c2)OCCO3)nc2c(c1=O)SC(C)C2` (configuration not stated), 6.57%; as for `CCC(=O)Nc1ccccc1N1CCN(S(C)(=O)=O)CC1`, 13.1%.
As for `CCOC(=O)c1cc2ccccc2nc1C`, the inhibition is 3.8%.
As for `C=CCOc1c2ccc(C(=O)N(CC)c3ccc(OC)cc3)cc2nn1C`, the figure is 7.7%; as for `COc1ccc2c(c1)SC(C)CC2=O` (configuration not stated), -5.53%.
`CS(=O)(=O)N(CC(O)Cn1c2ccccc2c2ccccc21)c1cccc2ccccc12` (configuration not stated): the inhibition is 46.2% (active).
Regarding `O=C(/C=C/c1ccccc1)N/C(=C/c1ccccc1)C(=O)Nc1ccccc1O`, the inhibition is 18%.
For `S=c1[nH]nc(-c2ccco2)n1/N=C/c1ccc(Br)s1`, the inhibition was 32.1% (active).
`N#Cc1ccc(-c2ccc(F)cc2)nc1Sc1ccccc1`: the inhibition was 8.35%.
`CC1Cc2nc(SCC(=O)Nc3ccccc3F)n(C)c(=O)c2S1` (configuration not stated): the inhibition is 25.6%.
Turning to `CCOc1cccc(SCc2noc(C(=O)NC(C)C)c2C(=O)O)c1`, the inhibition was -0.31%.
Take `Cc1nc2ccccc2c(=O)n1CCCn1ccnc1`: the inhibition is 1.67%.
In the case of `CCOC(=O)c1[nH]c2ccccc2c1N=C(C)N(CC)CC`, the inhibition was -8.42%.
On to `Clc1cccc(-c2nc3nc4ccccc4nc3n2Cc2ccco2)c1`, for which the inhibition is 32.4% (active).
As for `CSc1ccc(C#N)cc1NC(=O)c1cccc(Cl)c1`, the figure is 15.8%; as for `CCC(c1nnnn1C1CCCC1)N1CCN(C(=O)c2ccco2)CC1` (configuration not stated), 12.4%.
With `Cc1cc2c(cc1C)N(C(=O)CN1C(=O)c3ccccc3C1=O)C(C)(C)c1ssc(=S)c1-2`, the inhibition was 32.6% (active).
As for `Cc1cc(OCCOc2cccc3cccnc23)c(C)cc1Cl`, the inhibition is 7.3%.
As to `N#Cc1ccc(Oc2cc(C(F)(F)F)nc(-c3ccccn3)n2)cc1`, the inhibition is 1.51%.
Consider `CCOC(=O)C(C(=O)OCC)C(C#N)c1ccccc1` (configuration not stated), for which the inhibition was 30.5% (active).
As for `Cc1c(NC(=O)/C=C/C(=O)O)cccc1[N+](=O)[O-]`, the figure is 6.96%; as for `O=C(Oc1ccccc1)Oc1ccc2c(c1)oc(=O)c1ccccc12`, 41% (active).
Regarding `Cc1ccccc1OCc1nnc(SCC(=O)N2c3ccccc3Sc3ccc(Cl)cc32)o1`, the inhibition was 5.3%.
Regarding `Cc1nn(C)c(Oc2ccccc2)c1CCNS(=O)(=O)c1ccc(F)cc1`, the inhibition was -2.45%.
`Cc1nc(C)c(C(=O)N(c2ccc(C)c(C)c2)C(C(=O)NCc2ccco2)c2ccccc2)s1` (configuration not stated): the inhibition is -4.44%.
As for `O=C(CCCN1C(=O)c2cccc3cccc(c23)C1=O)N1CCN(Cc2ccc3c(c2)OCO3)CC1`, the figure is 13.6%.
Turning to `Cc1ccc(-c2noc(CSc3nnc(-c4ccncc4)n3-c3ccc(F)cc3)n2)cc1`, the inhibition is 38.4% (active).
As for `CC(C)n1c(C(O)c2ccccc2)nc2ccccc21` (configuration not stated), the inhibition is 1.26%.
On to `CCn1cc(C(=O)N2CCN(Cc3ccc4c(c3)OCO4)CC2)c2cc(OC)c(OC)cc2c1=O`, for which the inhibition is -2.75%.
In the case of `O=c1c2ccccc2c(-c2ccc(Br)cc2)nn1Cc1ccccc1`, the inhibition was 12%.
For `O=C1c2ccccc2C2=Nc3ccccc3SC(c3ccccc3F)C12` (configuration not stated), the inhibition is 95.4% (active).
As to `CCCCN(CC)C(=O)CN(C)S(=O)(=O)c1cccc2nsnc12`, the inhibition is 7.72%.
As for `CC(C)c1ccc(Nc2ncccc2C#N)cc1`, the figure is 7.46%; as for `Cc1noc(C)c1C(=O)N(CC(=O)NC1CCCC1)Cc1ccccc1F`, 2.95%; as for `CN(CC(=O)Nc1cccc2c1CCCC2)S(=O)(=O)c1ccc(Cl)cc1`, -4.31%.
As for `O=[N+]([O-])c1ccccc1NCc1ccc(Cl)cc1`, the figure is 9.17%; as for `CCS(=O)(=O)n1nc(-c2ccc(OC)cc2)nc1SC`, 9.73%; as for `CNC(=S)N1N=C(c2ccccc2)CC1c1ccc(Br)cc1` (configuration not stated), 80.4% (active).
As for `Cc1ccc(NC(=O)C(C)c2cccc(C(=O)c3ccccc3)c2)cc1` (configuration not stated), the inhibition is 9.41%.
On to `O=C(OCN1C(=O)c2ccccc2C1=O)/C(=C\c1ccco1)NC(=O)c1ccccc1`, for which the inhibition was -11.4%.
Take `Cc1cc(C)c2cc(CN(Cc3cccs3)Cc3nnnn3CC3CCCO3)c(=O)[nH]c2c1` (configuration not stated): the inhibition was 17%.
As to `CCN(CC)c1ccc(/C=N/Nc2nc(C)cc(=O)[nH]2)cc1`, the inhibition was -2.13%.
With `CCOC(=O)CNC(=O)CSc1nnnn1-c1cc(C)ccc1C`, the inhibition was 3.59%.
Take `CCOc1ccc(N(CC(=O)NC2CCCCCC2)S(=O)(=O)c2c(C)[nH]c(=O)[nH]c2=O)cc1`: the inhibition is 5.91%.
`CCc1ccc(C(=O)CSc2nnc(C)c(=O)[nH]2)cc1`: the inhibition was 22%.
As for `Cc1nnc(SCC(=O)N/N=C/c2cn(-c3ccccc3)nc2-c2ccc(F)cc2)n1-c1ccccc1`, the inhibition was 4.61%.
Regarding `Cn1c(=O)n(C)c2cc(S(=O)(=O)N3CCCc4ccccc43)ccc21`, the inhibition is -3.51%.
Turning to `C=CCNc1cnn(-c2ccc(C)cc2)c(=O)c1Cl`, the inhibition was 8.21%.
As for `c1ccc2c(C[n+]3csc4ccccc43)cccc2c1`, the figure is 9.79%; as for `O=C1CSC(c2ccccc2)N1c1nc(-c2ccc(Cl)cc2Cl)cs1` (configuration not stated), 5.96%.
Consider `O=c1[nH]n(-c2cccc(Cl)c2)c2ncccc12`, for which the inhibition is 16.8%.
Regarding `COC(=O)c1ccc(Sc2ccc(F)cc2)c(N)c1`, the inhibition was 7.42%.
On to `O=C(c1cccc2ccccc12)N1CCN(c2ccccc2F)CC1`, for which the inhibition was 13.7%.
As to `COC(=O)CNC(=O)c1ccccc1F`, the inhibition is 4.83%.
As for `Cc1nc2ccccc2c2oc(C(=O)NCCCN3CCC(C)CC3)cc12`, the figure is 38.5% (active); as for `CCC1(CC)Cc2ccccc2-c2nc3ccccc3c(=O)n21`, 8.32%.
In the case of `Cc1ccc(NC(=O)N2CCC(C(=O)NCc3ccc(F)cc3)CC2)cc1`, the inhibition is 1.66%.
Take `CCOc1cccc(C(=O)Nc2cccnc2)c1`: the inhibition is -3.62%.
For `CCCCCOC(=O)NCCOC(=O)Nc1ccc(C(=O)OCC)cc1`, the inhibition was 43% (active).
As for `COc1ccccc1N1CCN(C(=O)c2cc3c(-c4ccc(Cl)cc4)nn(C)c3s2)CC1`, the figure is 16.3%.
`Clc1ccc(Nc2nc(-c3cccs3)cs2)nc1`: the inhibition is 45.4% (active).
Consider `CCN(CC)C(=O)CSc1nnc(CNc2ccc(F)cc2)n1Cc1ccco1`, for which the inhibition is 7.51%.
As for `NC(=O)c1c(NC(=O)CSc2nnc(-c3ccco3)n2N)sc2c1CCCC2`, the inhibition is -1.04%.
For `CCC(=O)N(Cc1ccccc1)c1ccccn1`, the inhibition was 1.04%.
For the compound `Cc1noc(C)c1CSCC(=O)Nc1nc2ccc(Oc3ccccc3)cc2s1`, the inhibition is 56.3% (active).
As for `Cc1cc(/C=C2/SC(=O)N(CC(=O)OC(C)C)C2=O)c(C)n1C`, the figure is -3.79%.
Turning to `CC1Cc2ccccc2N1C(=O)c1cc2sccc2n1Cc1ccccc1` (configuration not stated), the inhibition was 15.2%.
Turning to `N#Cc1nc(-c2ccc(OCc3ccccc3)cc2)oc1NCCCN1CCOCC1`, the inhibition is 14.1%.
As for `O=S(=O)(c1cnccc1N1CCN(/N=C/c2ccc(Br)cc2)CC1)N1CCCCC1`, the inhibition was -4.38%.
Regarding `CC(=C1C(=O)c2ccccc2C1=O)N1CCN(c2ccccn2)CC1`, the inhibition was 2.92%.
Consider `CSc1nc2ccc(S(=O)(=O)N3CCc4ccccc43)cc2s1`, for which the inhibition was 52% (active).
Take `CC(C)(C)c1cc2cccnc2n1Cc1cccc(F)c1`: the inhibition is -2.87%.
As to `Cc1ccc(S(=O)(=O)N(C)CC(=O)N2CCc3ccccc32)cc1`, the inhibition is 2.58%.
`COc1ccc(C(C(=O)NCc2ccccc2)N(Cc2cccs2)C(=O)c2cnccn2)cc1` (configuration not stated): the inhibition was 7.02%.
`Cc1ccc(C(=O)NC2CCN(C(=O)N3CCOCC3)CC2)cc1`: the inhibition is 7.51%.
